15 compounds from PubChem BioAssay (NCI) can be followed below.

Structures are written as SMILES. The panel holds about 83,000 compounds, 20% with a hit somewhere; the sample as a whole holds those more often.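 How to read the values: 0–100, growth inhibition (40 = 60% inhibited); 0, no net growth; -100 to 0, cell death (-40 = 40% of starting cells died; -100 = all dead).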 Unmarked numbers belong to inactive results. Activity calls are given as the source filed them. Rule for the calls: active = growth percent below 10; inactive = the rest.

Among the test systems are HCT-15 colon; HT29 colon; SNB-75 CNS; SNB-19 CNS; U251 CNS; PC-3 prostate; SK-MEL-5 melanoma; UACC-62 melanoma; SK-MEL-28 melanoma; LOX IMVI melanoma.
Test in all cases: NCI-60 one-dose screen, 48 h (100 = growth as untreated, 0 = no growth, -100 = all killed)
Common to all, as to details: 10 µM

On to `N#C/C(=C/c1cc([N+](=O)[O-])ccc1Cl)C(N)=O`, for which the growth was 83.4% in the assay on HCT-15 colon; 80.3% with HT29 colon; 88.9% in the assay with SNB-75 CNS; 99.7% in the assay on SNB-19 CNS; 93.6% in the assay with U251 CNS; 88.7% in the assay with PC-3 prostate. Besides, the growth is 98.8% with SK-MEL-5 melanoma, 104% in the assay on UACC-62 melanoma and 105% with SK-MEL-28 melanoma.

Take `CC(C)OP(=O)(O)c1ncc(-c2ccc(C(F)(F)F)cc2)c(NC2CCCCCC2)n1`: the growth is 95.4% in the assay on HCT-15 colon; 47.5% with HT29 colon; 73% with SNB-75 CNS; 71.3% in the assay with SNB-19 CNS; 30.4% in the assay with U251 CNS; 24.2% with PC-3 prostate. In addition, the growth in the assay on SK-MEL-5 melanoma was 43%; in the assay with UACC-62 melanoma, 31.6%; in the assay with LOX IMVI melanoma it was 64.6%; in the assay on SK-MEL-28 melanoma, 51.4%.

`CCOC(=O)C(CCC1=NC(C)(C)CC(C)O1)C(=O)OCC` (centres undefined): the growth is 46% in the assay with HCT-15 colon; 32% in the assay with HT29 colon; 104% with SNB-75 CNS; 106% in the assay on SNB-19 CNS; 82.3% in the assay on U251 CNS; 76.3% with PC-3 prostate. Further, the growth in the assay on SK-MEL-5 melanoma is 108%; in the assay on UACC-62 melanoma, 93.3%; in the assay on SK-MEL-28 melanoma, 107%.

With `C#CCNCCN1C(=O)c2ccc3c4c(ccc(c24)C1=O)C(=O)N(CCNCC#C)C3=O`, the growth in the assay with HCT-15 colon is 19.5%; in the assay with HT29 colon it was 2.13% (active); in the assay on SNB-75 CNS, 75.4%; in the assay on SNB-19 CNS, 46%; in the assay on U251 CNS, 29.5%; in the assay with PC-3 prostate it was 47.7%. Besides, the growth in the assay on SK-MEL-5 melanoma is -81.3% (active); in the assay with UACC-62 melanoma, 16.7%; in the assay with SK-MEL-28 melanoma it was 83.9%.

For the compound `Cc1nc2sccn2c1-c1csc(Nc2cccc(Cl)c2C)n1`, the growth was 46.4% in the assay on HCT-15 colon; 31% in the assay with HT29 colon; 77.5% with SNB-75 CNS; 77.1% with SNB-19 CNS; 60.8% in the assay on U251 CNS; 53.1% in the assay on PC-3 prostate. For the same compound, the growth is 16.5% with SK-MEL-5 melanoma, 53.3% in the assay on UACC-62 melanoma and 59.7% in the assay with SK-MEL-28 melanoma.

As for `COc1ccccc1S(=O)(=O)Nc1ccc2c(c1)CN(C)C(=O)N2`, the growth in the assay with HCT-15 colon was 40.8%; in the assay on HT29 colon, 22.8%; in the assay with SNB-75 CNS, 17.5%; with SNB-19 CNS it was 54.1%; in the assay with U251 CNS, 50%; in the assay with PC-3 prostate it was 35.3%. For the same compound, the growth in the assay with SK-MEL-5 melanoma was 40.5%; in the assay on UACC-62 melanoma, 29.3%; in the assay with SK-MEL-28 melanoma, 48.9%.

In the case of `COc1ccc(-c2cc(/C=C/C(=O)c3ccc(N)cc3)[nH]n2)cc1OC`, the growth in the assay with HCT-15 colon is 26%; with HT29 colon, 22.6%; in the assay with SNB-75 CNS, 36.8%; in the assay on SNB-19 CNS, 51.6%; with U251 CNS, 28.5%; with PC-3 prostate, 41.8%. Further, the growth in the assay on SK-MEL-5 melanoma was 63.4%; with UACC-62 melanoma, 71.2%; in the assay on SK-MEL-28 melanoma, 41.9%.

As for `COC1OC2COC(c3ccccc3)OC2C(=O)C1NC(=O)c1ccccc1` (centres undefined), the growth was 101% in the assay with HCT-15 colon; 105% with HT29 colon; 83% with SNB-75 CNS; 94.9% in the assay with SNB-19 CNS; 109% in the assay with U251 CNS; 85% with PC-3 prostate. The growth in the assay on SK-MEL-5 melanoma was 108%; with UACC-62 melanoma, 93.7%; in the assay with LOX IMVI melanoma it was 90.1%; with SK-MEL-28 melanoma, 109%.

Take `Cc1ccc(S(=O)(=O)Nc2cccc3[nH]c(C(F)(F)F)nc23)cc1`: the growth in the assay with HCT-15 colon was 28.3%; in the assay with HT29 colon, 4.99% (active); in the assay with SNB-75 CNS, -4.83% (active); in the assay with SNB-19 CNS, 39.2%; in the assay with U251 CNS, 29.8%; in the assay on PC-3 prostate it was 17.2%. Further, the figures for the growth in the assay with SK-MEL-5 melanoma, in the assay on UACC-62 melanoma and in the assay on SK-MEL-28 melanoma were 7.01% (active), 36.9% and 38.4%, respectively.

For `O=c1c2cccc3c(Nc4ccc(Br)cn4)ccc(c32)c2nc3ccccc3n12`, the growth with HCT-15 colon was 72%; in the assay with HT29 colon it was 94.6%; in the assay with SNB-75 CNS, 44%; in the assay with SNB-19 CNS, 85.9%; in the assay with U251 CNS it was 93.6%; in the assay on PC-3 prostate, 76.7%. Moreover, the growth in the assay with SK-MEL-5 melanoma is 76.2%; in the assay on UACC-62 melanoma, 84.8%; with LOX IMVI melanoma, 87.2%; in the assay on SK-MEL-28 melanoma it was 72.9%.

Take `C=CCOc1ccc2c(c1)CC[C@@H]1[C@@H]2CC[C@]2(C)C(=O)/C(=N/O)C[C@@H]12`: the growth in the assay with HCT-15 colon is 41.6%; in the assay with HT29 colon, 2.91% (active); in the assay with SNB-75 CNS it was 18.9%; in the assay on SNB-19 CNS, 69.5%; in the assay with U251 CNS it was 68.8%; in the assay with PC-3 prostate, 42.1%. The growth is 77.4% in the assay with SK-MEL-5 melanoma, 93.5% in the assay with UACC-62 melanoma, 42.3% with LOX IMVI melanoma and 106% in the assay on SK-MEL-28 melanoma.

Regarding `CC(C)c1[nH]nc2c(NCc3ccc(-c4ccccn4)cc3)nc(SCCN)nc12`, the growth with HCT-15 colon was 7.24% (active); in the assay on HT29 colon, -24.2% (active); in the assay on SNB-75 CNS, -78.5% (active); in the assay on SNB-19 CNS, 12.2%; in the assay on U251 CNS, 5.64% (active); in the assay with PC-3 prostate, -0.489% (active). Further, the growth with SK-MEL-5 melanoma was -38.6% (active); in the assay on UACC-62 melanoma it was -10.2% (active); in the assay on SK-MEL-28 melanoma it was -13.8% (active).

As to `COc1ccc(-c2csc(-c3cc(Cl)cc(Cl)c3Cl)n2)cc1`, the growth is 89.2% with HCT-15 colon; 101% with HT29 colon; 91.6% in the assay on SNB-75 CNS; 103% with SNB-19 CNS; 95% in the assay with PC-3 prostate; 29.2% in the assay on SK-MEL-5 melanoma. The growth in the assay with UACC-62 melanoma was 63%; in the assay with LOX IMVI melanoma, 83.1%; in the assay with SK-MEL-28 melanoma it was 107%.

`FC(F)(F)c1ccc(-c2cnc(Cl)nc2NC2CCCCCC2)cc1`: the growth with HCT-15 colon is 75.7%; with HT29 colon, 19.1%; in the assay on SNB-75 CNS, 49.9%; in the assay on SNB-19 CNS it was 31.2%; in the assay on PC-3 prostate, 1.08% (active); in the assay on SK-MEL-5 melanoma, -8.26% (active). The growth in the assay on UACC-62 melanoma is 16.2%; in the assay with LOX IMVI melanoma, 27.9%; in the assay with SK-MEL-28 melanoma, 37.6%.

For `COC(=O)[C@]12CC[C@@H](C)[C@H](C)[C@@H]1C1=CC[C@@H]3[C@@]4(C)C/C(=N\O)[C@H](O)[C@@]5(C)COC(=C45)C[C@@]3(C)[C@]1(C)CC2`, the growth was -92.7% (active) with HCT-15 colon; -92.9% (active) with HT29 colon; -87.8% (active) with SNB-75 CNS; -66.2% (active) in the assay on SNB-19 CNS; -81.5% (active) in the assay with PC-3 prostate; -97.7% (active) with SK-MEL-5 melanoma. Also, the growth with UACC-62 melanoma was -57.6% (active); in the assay with LOX IMVI melanoma, -71.6% (active); in the assay on SK-MEL-28 melanoma, -60.3% (active).
